High-throughput results (PubChem BioAssay)
Only some compounds are listed: those with a hit (about 19% of all), similar ones and a draw of the others.
HT1080-NT tox = kills 2HG-producing HT-1080-NT fibrosarcoma cells. Potency, µM (top dose mostly 46.1 µM), inactives show at the highest dose activity, negative = less viability, actives largely listed as cytotoxic. 360,000 compounds, 1.6% hits. HT-1080-NT fibrosarcoma viability, CellTiter-Glo ATP luminescence, 48 h;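 also: NT is the 2HG producing partner of a matched IDH1 knockdown line; 0% = DMSO-treated cells and -100% = media-only wells without cells; nearly all actives have a fitted effect of over 55% in size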
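Read-out is CellTiter-Glo luminescence after 10 minutes at room temperature, following 48 hours' compound treatment of HT-1080-NT cells (750 cells/well, RPMI, 5% FBS, 37 degrees C).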
KB-3-1 cytotox = kills parental KB-3-1 adenocarcinoma cells. Potency, µM (top dose mostly 46.1 µM), actives largely listed as cytotoxic. 400,000 compounds, 1.4% hits. AID 1347075. KB-3-1 viability, CellTiter-Glo ATP luminescence, 72 h; also: nearly all actives have a fitted effect of over 60% in size
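Screening of KB-3-1 cells (DMEM, 10% FBS, phenol-red free) ran from lowest to highest compound concentration; after 72 h at 37 °C viability was read luminescently and curves fitted.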
DT40 TDP1 CPT = growth inhibition of DT40 Tdp1-/-;hTDP1 cells with camptothecin (screen for TDP1 inhibitors) | chicken DT40 Tdp1-/-;hTDP1 cells + 20 nM CPT, ATP luminescence, 48 h | Potency, µM (titrated, usually from 46.2 µM), for the others: top-dose activity change, negative = growth inhibition, hits mostly inhibitors | 420,000 compounds, 12% hits; also: nearly all actives have a fitted effect of over 55% in size
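Chicken DT40 Tdp1-/- cells stably complemented with human TDP1 were seeded at 400 cells/well in medium containing 20 nM camptothecin, exposed to pin-transferred compounds, and grown at 37 °C for at least 48 hr. Viability was read as ATP luminescence.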
HT1080 IDH1KD tx = HT-1080 IDH1 knockdown cell toxicity (counter line); Potency, µM (series often up to 46.1 µM), for the others: at the top dose activity, negative = toxicity, usual class: cytotoxic; HT-1080 IDH1 knockdown viability, ATP luminescence, 48 h; AID 686971; 360,000 compounds, 2% hits;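 also: 0% = DMSO wells and -100% = cell-free medium wells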
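HT-1080-IDH1KD cells (IDH1 knocked down), 750/well in RPMI with 5% FBS, treated with compound 48 h at 37 degrees C. Viability by CellTiter-Glo luminescence, normalised to DMSO and no-cell wells; concentration-response curves classed.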
KB-V1 MDR tox = kills drug-selected multidrug resistant KB-V1 cells | 400,000 compounds, 3.4% hits | AID 1347076 | KB-V1 MDR cells viability, CellTiter-Glo, 72 h | Potency, µM (top dose mostly 46.1 µM), usual class: cytotoxic; also: nearly all actives have a fitted effect of over 60% in size
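KB-V1 cells (P-gp-expressing MDR subline of KB-3-1) in phenol-red-free DMEM with 10% FBS were exposed to library compounds over a concentration series for 72 h at 37 degrees C. Viability read by CellTiter-Glo luminescence; concentration-effect curves fitted after normalization.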
TDP1 cell noCPT = qHTS for Inhibitors of human tyrosyl-DNA phosphodiesterase 1 (TDP1): qHTS in cells in absence of CPT; DT40 Tdp1-/- hTDP1 cells, no CPT, ATP luminescence, 48 h; Potency, µM (doses to about 46.2 µM), without a hit: top-dose activity change, negative = growth inhibition, actives largely listed as inhibitors; 420,000 compounds, 15% hits; AID 686978, 2013; also: nearly all actives have a fitted effect of over 55% in size
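Luminescent ATP content (CellTiter-Glo) served as the growth readout. Knockout chicken DT40 cells expressing human TDP1 were exposed to compounds without camptothecin for a minimum 48 hr at 37 °C.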
The depositor's hits bear a star; i = inactive; ? = inconclusive; . = no result given; ! = not active in a repeat; [ ] = another dose, or the depositor's remark. Calls follow the shape of the dose curve; as a rule, active = well fitted curve in the direction sought with a large enough effect; inconclusive = small, poorly fitted or top-dose-only effect, or another doubt; inactive = no such curve, though single readings can be large; an effect the other way counts as inactive or inconclusive. Unless noted, % is scaled to controls: 0 for no effect and ±100 for the full control effect; potency is read from the fitted curve at half-maximal effect.

SMILES	HT1080-NT tox	KB-3-1 cytotox	DT40 TDP1 CPT	HT1080 IDH1KD tx	KB-V1 MDR tox	TDP1 cell noCPT
OCC[N+]12CCC(CC1)C(C(O)(c1ccccc1)c1ccccc1)C2 (stereo unspecified)	5%	i	7%	10%	i	-1%
COc1cc2c(cc1OC)-c1c(O)c(OC)cc3c1[C@H](C2)N(C)CC3	.	.	?	.	.	24µM*
O=C(Nc1ccccc1)Oc1ccccc1	-11%	i	7%	2%	?	-2%
O=C1CN=C(c2ccccc2Cl)c2cc(Cl)ccc2N1Cc1cccc(Cl)c1	.	?	21µM*	.	15µM*	?
CC1CC2CC(=O)C3CCCN4CCCC2[C@]34C1 (stereo partly specified)	.	.	6%	.	.	-2%
Cc1ccccc1-c1ccc2c(c1)CNCc1cnnn1-2	?	i	-22%	6%	i	?
CCCCn1c(NC(=O)c2ccco2)c(C(=O)OCC)c2nc3ccccc3nc21	?	i	9.2µM*	-26%	i	4.6µM*
CCN(CC)S(=O)(=O)c1ccc(NN=C(C#N)C#N)cc1	-24%	i	?	-27%	i	?
c1ccc(-c2ccc(C(c3ccccc3)n3ccnc3)cc2)cc1 (stereo unspecified)	?	i	10µM*	?	?	23µM*
Cc1oc2ccc(OC(=O)N3CCOCC3)cc2c1C(=O)OC(C)C	-2%	i	?	-5%	?	26µM*
COc1ccc(CN2Cc3cc(N4CCOCC4)ccc3-n3nncc3C2)cc1	-1%	i	21µM*	1%	i	?
CCOc1ccc(CN(CCc2ccc3c(c2)OCO3)Cc2cccc(C)c2)cc1	.	.	16µM*	.	.	13µM*
CCC(=NCC1CCCO1)c1c(O)n(-c2ccc(OC)cc2)c(=O)[nH]c1=O (stereo unspecified)	0%	i	15%	2%	i	1%
c1ccc(N2CCCC3(CCNCC3)C2)nc1	.	.	?	.	.	16µM*
CC(NC1=NCCS1)c1ccccc1 (stereo unspecified)	-10%	i	-2%	1%	i	13%
C=C1[C@H]2C[C@H]3[C@H]4N5C[C@]6(C)CCC[C@]47[C@H]([C@H]2O)[C@]3(C[C@]5(O)[C@H]67)[C@@H]1O	0%	i	11%	5%	i	9%
CCOc1ccc(Cn2c(=O)oc3ccc(C)cc32)cc1OC	-23%	i	?	-9%	?	?
CCOc1ccc2nc(NC(=O)c3cccn(Cc4ccccc4Cl)c3=O)sc2c1	.	i	-3%	.	?	15%
CC(NC(=O)N1CC1(C)C)c1ccccc1 (stereo unspecified)	9%	i	2%	3%	i	-19%
CC1(C)S[C@@H]2[C@H](N3C(=O)C(c4ccccc4)NC3(C)C)C(=O)N2[C@H]1C(=O)O (stereo partly specified)	.	.	3%	.	.	-13%
C=CC[C@@H](CC(=O)N(CCO)Cc1ccccc1)C(=O)NC[C@@H](OC(=O)[C@@H](CC=C)CC(=O)OC(C)(C)C)c1ccccc1	-20%	i	?	-8%	i	?
COc1ccc(C2=NCC(=S)Nc3ccc(Cl)cc32)cc1Cl	0%	i	?	-2%	i	21µM*
CCOc1ccc(-n2c(-c3cccs3)nc3ccccc3c2=O)cc1	0%	i	?	10%	i	?
COC(=O)Cn1cc(C(=O)c2ccccc2F)c2ccccc21	3%	i	-3%	18%	i	-13%
O=C1N[C@@H](Cc2ccccc2)C(=O)N2[C@H]3Nc4ccccc4[C@@]3([C@]34C[C@H]5C(=O)N[C@@H](Cc6ccccc6)C(=O)N5[C@H]3Nc3ccccc34)C[C@@H]12	-8%	i	?	-8%	i	?
SMILES	HT1080-NT tox	KB-3-1 cytotox	DT40 TDP1 CPT	HT1080 IDH1KD tx	KB-V1 MDR tox	TDP1 cell noCPT
CCC(=O)O[C@H]1[C@@H](N2CCCCC2)C[C@H]2[C@@H]3CC[C@H]4C[C@H](OC(C)=O)[C@@H](N5CCCCC5)C[C@]4(C)[C@H]3CC[C@@]21C	.	.	7.5µM*	.	.	6.7µM*
CC(=O)C1CCC2C3C(N4CC4)CC4=CC(=O)CCC4(C)C3CCC12C (stereo unspecified)	5%	?	3.7µM*	-2%	?	4.6µM*
C=CCn1c(O)c(N=Nc2c(C)n(C)n(-c3ccccc3)c2=O)c(=O)[nH]c1=S	-7%	?	16µM*	-14%	3.3µM*	9.2µM*
CCc1ccc(C2C(C(=O)Nc3ccccc3OC)=C(C)Nc3nc(SCc4ccccc4)nn32)cc1 (stereo unspecified)	.	i	4.1µM*	.	i	3.7µM*
Clc1ccc(COC(Cn2ccnc2)c2ccc(Cl)cc2Cl)c(Cl)c1 (stereo unspecified)	23µM*	i	18µM*!	?	?	15µM*
CCOc1ccc(CN(CCc2ccc3c(c2)OCO3)Cc2cc(OC)ccc2O)cc1	.	i	?	.	i	18µM*
CN(Cc1ccccc1)C(=O)c1cccc(NC(=O)Cc2ccc([N+](=O)[O-])cc2)c1	-6%	i	23µM*	-24%	i	15µM*
COC(=O)C1=C(c2ccc(OCc3ccccc3)cc2)C[C@@H]2CC[C@H]1N2C(=O)NC1CCN(Cc2ccccc2)CC1	?	?	8.2µM*	?	i	7.3µM*
COC(=O)C1=C(c2cccc(C#N)c2)C[C@@H]2CC[C@H]1N2C(=O)NCCO	1%	i	-2%	19%	i	4%
CC(=O)O[C@H]1C[C@H](O[C@H]2[C@@H](O)C[C@H](O[C@H]3[C@@H](O)C[C@H](O[C@H]4CC[C@@]5(C)[C@H](CC[C@@H]6[C@@H]5C[C@@H](O)[C@]5(C)[C@@H](C7=CC(=O)OC7)CC[C@]65O)C4)O[C@@H]3C)O[C@@H]2C)O[C@H](C)[C@H]1O[C@@H]1O[C@H](CO)[C@@H](O)[C@H](O)[C@H]1O	.	.	0.38µM*	.	.	0.34µM*
Cc1nc2c(c(C)nn2-c2ccccc2)c(C)c1CCC(=O)N1CCC2(CC1)OCCO2	3%	i	?	6%	i	?
COC(=O)C1=C(c2ccc(-c3ccccc3)c(F)c2)C[C@@H]2CC[C@H]1N2C(=O)NCc1cccc2ccccc12	?	i	23µM*	-12%	i	23µM*
COC(=O)C1=C(c2cccc(OCc3ccccc3)c2)C[C@@H]2CC[C@H]1N2C(=O)NCc1cccc(OC)c1	-4%	?	23µM*	-5%	?	15µM*
COC(=O)CCC(=O)Nc1sc(Cc2ccccc2)c(C)c1C(N)=O	15%	i	12µM*	-1%	i	23µM*
CCOc1cc(C=O)ccc1O	6%	i	17%	0%	i	-2%
CN(C)C1C(=O)C(C(N)=O)=C(O)[C@@]2(O)C(=O)C3=C(O)c4c(O)cccc4[C@](C)(O)C3C(O)C12 (stereo partly specified)	.	.	-18%	.	.	-26%
